12-hLO inh – 12-hLO (ALOX12) enzyme inhibition | purified 12-hLO, xylenol orange hydroperoxide absorbance | Potency, µM (top dose mostly 57.1 µM), most hits filed as inhibitors | hit rate 0.12% among 150,000 | AID 1452; active = well fitted inhibition curve with a large enough effect; inconclusive = small, poorly fitted or top-dose-only effect; note: nearly all actives have a fitted effect of over 55% in size
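Hydroperoxide formation by human 12-lipoxygenase from 40 uM arachidonic acid was followed colorimetrically via ferric-xylenol orange complex, using the 573/405 nm absorbance ratio. Enzyme concentration was 150 nM, with 30 min reaction at room temperature.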
LMNA splice mod – LMNA splicing modulation; HeLa LMNA splicing GFP/RFP minigene ratio, 48 h; Potency, µM (doses to about 46.1 µM), hits mostly inhibitors; hit rate 0.01% among 200,000; active = well fitted inhibition curve with a large enough effect in the signal ratio, with a control signal flat, not every such curve was filed as active; inconclusive = small, poorly fitted or top-dose-only effect, or effect the other way, or a change in a side signal; the % refers to the signal ratio
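Read-out is the ratio of GFP to DsRed2 object intensity, acquired by 488 nm laser-scanning cytometry on HeLa lamin A-EGFP minigene reporter cells. Compound incubation 48 hrs at 37 °C in Opti-MEM with 2% FBS; DMSO 0.5% final.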
ALDH1A1 block – blocks purified human ALDH1A1 activity. Purified ALDH1A1, NADH fluorescence, propionaldehyde substrate. Potency, µM (series often up to 75.3 µM), actives largely listed as inhibitors. hit rate 7.3% among 220,000
Target sequence (P00352 whole entry, looked up): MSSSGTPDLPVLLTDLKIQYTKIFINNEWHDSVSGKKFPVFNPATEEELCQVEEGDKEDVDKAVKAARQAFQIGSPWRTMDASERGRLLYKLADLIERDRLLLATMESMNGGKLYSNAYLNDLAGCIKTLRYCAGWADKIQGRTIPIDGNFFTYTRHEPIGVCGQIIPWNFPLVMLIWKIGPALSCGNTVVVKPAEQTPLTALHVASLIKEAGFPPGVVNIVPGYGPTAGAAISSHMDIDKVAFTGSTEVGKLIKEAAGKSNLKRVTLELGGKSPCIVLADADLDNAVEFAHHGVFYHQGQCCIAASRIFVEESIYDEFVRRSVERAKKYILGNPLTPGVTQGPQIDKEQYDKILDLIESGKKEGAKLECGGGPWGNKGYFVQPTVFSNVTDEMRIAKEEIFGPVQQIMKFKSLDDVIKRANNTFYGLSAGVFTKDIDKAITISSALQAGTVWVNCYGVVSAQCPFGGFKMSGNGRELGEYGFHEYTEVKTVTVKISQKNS
HPGD block – HPGD (human) dehydrogenase inhibition. purified HPGD, NADH fluorescence kinetic, PGE2 substrate. P15428. hit rate 4.3% among 150,000. Potency, µM, most hits filed as inhibitors
Target sequence (P15428 whole entry, looked up): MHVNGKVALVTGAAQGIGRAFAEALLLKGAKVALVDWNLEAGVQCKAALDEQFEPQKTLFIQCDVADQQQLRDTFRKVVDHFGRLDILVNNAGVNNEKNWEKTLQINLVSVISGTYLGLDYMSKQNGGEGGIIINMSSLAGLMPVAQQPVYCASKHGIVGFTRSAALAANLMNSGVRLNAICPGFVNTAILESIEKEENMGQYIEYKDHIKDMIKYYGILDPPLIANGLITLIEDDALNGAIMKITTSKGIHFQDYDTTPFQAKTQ
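20 nM HPGD preincubated 15 min at room temperature with compound in 50 mM Tris-HCl pH 8, 0.01% Tween 20. Started with 1 mM NAD+ and 30 uM prostaglandin E2; NADH fluorescence (360/450 nm) read 5 times over 30-s intervals, last minus first.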
PNC inhibitor – perinucleolar compartment assembly inhibition | PC3M PTB-GFP, PNC prevalence imaging, 16 h; hits give low values | activity change (PNC), negative = inhibition, % at 10 µM | hit rate 3.1% among 140,000 | AID 2417;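 active = readout at or below -70, meaning at least 70% loss of cells showing the perinucleolar compartment, a nuclear body marking cancer cells; inconclusive = readout between -30 and a set limit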
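PC3M cells stably expressing PTB-GFP, 750–1000 cells/well, treated 16 h at 37 °C with compound (23 nl of library stock), in duplicate. After paraformaldehyde fixation and Hoechst stain, imaged at 20x; PNC prevalence scored by image analysis.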
A number is an active result; i = inactive; ? = inconclusive; nt = not tested or not shown; ! = not confirmed by another sample. Only some compounds are listed: those with a hit (about 10% of all), similar ones and a draw of the others. Unless noted, calls come from the whole dose curve; as a rule, active = well fitted inhibition curve with a large enough effect (not every such curve was filed as active); inconclusive = small, poorly fitted or top-dose-only effect, or another doubt; inactive = no such curve, though single readings can be large or run the other way.

SMILES | 12-hLO inh | LMNA splice mod | ALDH1A1 block | HPGD block | PNC inhibitor
Cc1noc(/C=C/Nc2ccc(F)cc2F)c1[N+](=O)[O-] | nt | ? | 1.3µM | nt | nt
C#CCSc1nc(C)cc(C(=O)OCC)c1C#N | nt | nt | i | nt | nt
CCOC(=O)C1CCCN(C(=O)COC(=O)c2ccc(C#N)cc2)C1 (centres undefined) | nt | i | i | nt | nt
CC(C)(C)C(=O)Nc1ccc2nc(SCCOc3ccccc3Cl)sc2c1 | nt | i | nt | nt | nt
COc1ccc(-n2nnnc2Sc2ccc(S(=O)(=O)N3CCOCC3)cn2)cc1 | i | i | 2.8µM | 7.1µM | i
CCN(Cc1ccccc1)C(=O)c1ccc(Cl)cc1[N+](=O)[O-] | nt | nt | i | nt | nt
CN(C)S(=O)(=O)c1ccc(C(=O)OCc2ccc(C#N)cc2)cc1 | i | i | i | i | ?
CC(O)CCCCn1c(=O)c2c(ncn2C)n(C)c1=O (centres undefined) | nt | nt | i | nt | nt
Cc1ccc(SCC(=O)Nc2ccc(-c3nnc(-c4ccco4)o3)cc2)cc1 | i | i | i | i | i
Cc1cc(OCC(=O)Nc2ccccc2F)nc(C(C)C)n1 | i | i | i | i | i
Cc1ccc(-c2nnc3cccc(Cl)n23)cc1 | nt | nt | i | nt | nt
CCCCCCCCCCCCCCCCOCC(CO)OC (centres undefined) | i | nt | i | i | nt
COc1cc([N+](=O)[O-])ccc1NC(=O)C[n+]1cccc(C)c1 | i | i | ? | i | i
O=C(NCCc1csc(-c2cccnc2)n1)c1ccc(F)c(F)c1 | nt | i | nt | nt | nt
CN(C)/C=C1/C=C(c2ccccc2)OC1=O | i | i | ? | i | i
COCC(C)NC(=O)CCS(=O)(=O)c1nc(-c2ccc(OC)cc2)cc(C(F)(F)F)n1 (centres undefined) | i | ? | i | i | -88.5
O=C1C2C3C=CC(C4CC34)C2C(=O)N1/N=C/c1ccc(-c2cccc([N+](=O)[O-])c2)o1 (centres undefined) | i | ? | 14.1µM | 12.6µM | i
COCC(=O)N1CCC[C@@]2(CCN(C(=O)Nc3cccc(C#N)c3)C2)C1 | i | nt | i | i | nt
O=C(O)c1cc(Br)ccc1NN=C1CCCCC1 | i | ? | ? | 25.1µM | ?
Oc1ccc(C(=S)N2CCN(c3cccc(Cl)c3)CC2)cc1 | nt | ? | 7.9µM | nt | nt
CC(C)(C)c1ccc(C(=O)NC(=S)Nc2sc3c(c2C#N)CCC3)cc1 | i | i | i | ? | i
Cc1oc(-c2cc(F)ccc2F)nc1CN1CCN(c2ncnc3ccccc23)CC1 | nt | ? | 7.9µM | nt | nt
Cc1ccc(C(=O)COC(=O)CNC(=O)c2ccco2)cc1 | i | i | i | i | i
COc1ccccc1-c1cc(NCc2ccccc2)ncn1 | nt | i | ? | nt | nt
CC(C)(C)Cc1nnc(NS(=O)(=O)c2ccc(F)cc2)s1 | i | i | ? | ? | -82
SMILES | 12-hLO inh | LMNA splice mod | ALDH1A1 block | HPGD block | PNC inhibitor
CCCCCC(=O)N1CCN(CCN=CC2=C(O)CC(c3ccc(OC)c(OC)c3)CC2=O)CC1 (centres undefined) | i | i | 22.4µM | i | ?
Cc1ccccc1-c1nc(N(C)C)c2ccccc2n1 | nt | i | i | nt | nt
CC1(C)CC(=O)C(C(C2=C(O)CC(C)(C)CC2=O)c2cccc(O)c2)C(=O)C1 (centres undefined) | i | i | 14µM | i | i
Cc1ccc(S(=O)(=O)Nc2cccc(-c3ccc(N4CCCC4)nn3)c2)c(C)c1 | nt | i | nt | nt | nt
COc1cccc2cc(C(=O)CC3(O)C(=O)N(Cc4ccccc4)c4ccccc43)c(=O)oc12 (centres undefined) | i | i | 0.089µM | i | i
Nc1ccc(N(c2ccccc2)c2ccc(N)cc2)cc1 | i | i | 8.9µM | i | i
CCOC(=O)c1ccc(N2C(=O)CC(N3CCOCC3)C2=O)cc1 (centres undefined) | i | i | 25µM | i | i
O=C(Nc1ccccc1)N1CCCC2(CCN(C(=O)c3ccco3)CC2)C1 | i | nt | 20µM | i | nt
Cc1nn(-c2ccc(N3CCCCC3)nn2)c(C)c1CCC(=O)NCc1ccc(Cl)cc1 | nt | i | nt | nt | nt
CC(=O)Nc1cccc(OCC(=O)NS(=O)(=O)c2ccc(C)cc2)c1 | i | i | i | i | i
CN(C(=S)Nc1ccc(Oc2ccccc2)cc1)c1ccc(O)cc1 | i | ? | 2.24µM | ? | ?
Cc1ccc(/C=C/C(=O)N2CCCC(C)C2)cc1 (centres undefined) | i | i | ? | 1.58µM | i
O=C(CSc1n[nH]c(-c2ccccc2)n1)NCCCc1ccccc1 | nt | i | nt | nt | nt
CCOc1ccc(NC(=O)C2CCN(c3nnnn3-c3ccccc3)CC2)cc1 | i | i | 13µM | i | ?
CCOc1ccccc1NC(=O)C(OC(=O)c1ccc(O)cc1)c1ccccc1 (centres undefined) | i | ? | 7.9µM | i | i
Cc1cc2ccccc2n1CCNC(=O)c1ccc(Br)o1 | nt | nt | 5.6µM | nt | nt
CCOC(=O)CSc1nc(N2CCOCC2)c2c(c1C#N)CC(C)(C)N(C)C2 | i | ? | 18µM | nt | i
C=C1C[C@H](OC(=O)C(C)(O)CCl)C2C(=C)C(=O)O[C@@H]2C2C1C[C@H](O)[C@]2(O)CCl (some centres undefined) | nt | nt | i | i | nt
CCOc1ccc(Br)cc1S(=O)(=O)Nc1nc(CN2CCOCC2)nc2sc(C)c(C)c12 | i | i | 13µM | i | ?
CNc1ccnc(-c2ccccc2CN(C)C)n1 | i | i | i | i | nt
CSCCOC(=O)c1[nH]c2c(c1C)C(=O)CC(c1ccco1)C2 (centres undefined) | i | ? | ? | i | -90
COc1ccc(NC(=O)C2CCC(CNc3c(N4CCC(C)CC4)c(=O)c3=O)CC2)cc1OC (centres undefined) | i | i | i | ? | i
Cc1cc(C)c[n+](-c2[nH]c(=O)sc2/C=N/NC([S-])=Nc2ccccc2)c1 | i | i | ? | 28µM | i
CCOC(=O)CCc1c(C)nc(SCCN2CCCC2)c(C#N)c1C | i | i | i | i | i
N.N.N.N.N.N.N.N.N.N.N.N.N.N.O.O.[Ru].[Ru].[Ru] | i | nt | nt | nt | nt
SMILES | 12-hLO inh | LMNA splice mod | ALDH1A1 block | HPGD block | PNC inhibitor
COc1cc(C(=S)N2CCN(c3cccc(Cl)c3)CC2)ccc1O | nt | i | 3.5µM | nt | nt
Cc1noc(-c2ccc(-c3noc(-c4cccc(F)c4)n3)cc2)n1 | nt | i | nt | nt | nt
CC(NC(=S)N1CCOCC1)c1ccccc1 (centres undefined) | i | i | i | i | -121.5
NCCCC(N)CC(=O)NC1CNC(=O)C(C2CC(O)N=C(N)N2)NC(=O)/C(=C/NC(N)=O)NC(=O)C(CO)NC(=O)C(CO)NC1=O (centres undefined) | nt | i | nt | nt | nt
COc1cc(/C=N/NC(=O)COc2cccc(F)c2)ccc1OS(=O)(=O)c1ccc(C)cc1 | i | ? | 8.9µM | i | i
C=CCn1c(CCC(=O)Nc2ccc(C)c(Cl)c2)nnc1SCC(=O)Nc1ccccc1C | i | ? | ? | i | i
Cc1ccc(S(=O)(=O)/N=C(/NC(=S)Nc2ccccc2)c2ccccc2)cc1 | i | i | ? | i | i
O=C(NCc1ccccc1)c1ccc(Cl)cc1[N+](=O)[O-] | i | i | i | 12.6µM | i

Compound activity: PubChem, National Center for Advancing Translational Sciences (NCATS)
